# Source: PubChem BioAssay
# LDHA block = inhibitors of human lactate dehydrogenase A; 480,000 tested, 0.15% active; activity change, % (values are at about 110 or 230 µM); purified LDHA, NADH/diaphorase-resazurin fluorescence; stronger effect = lower value; P00338; in the data active means activity change below about -30%; inconclusive means mostly about -25% to -30%;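 further: plate controls were DMSO wells for no effect and wells without enzyme for full effect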
#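 LDH5 2 nM; NADH 0.06 mM, pyruvate 0.2 mM; 200 mM Tris pH 7.4, EDTA, Tween-20; 5 min RT. Detection: diaphorase 0.133 mg/mL + resazurin 37 µM, fluorescence ex540/em590 at 0 and 20 min; normalized to enzyme-free and DMSO wells.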
# Nrf2 activator = activators of Nrf2 (ARE) signaling; AREc32 ARE-luciferase reporter (MCF7-derived line), luminescence, 24 h; Potency, µM (top dose mostly 46.1 µM), for the others: at the top dose activation, usual class: activators; 410,000 tested, 0.31% active; AID 624171; further: potency means the concentration at half of the fitted maximal effect; % of control where 0% means no effect; nearly all actives have a fitted effect of over 65% in size
#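 AREc32 cells carrying an ARE-driven firefly luciferase reporter were seeded at 1000 cells/well in OPTI-MEM with 5% FBS, then exposed to compound for 24 hr at 37 deg C. Luminescence was read with Steady-Glo after 30 min at RT.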
# ALOX12 inh = ALOX12 (human) lipoxygenase inhibition; Potency, µM (titrated, usually from 108 µM), without a hit: at the highest dose activity change, negative = inhibition, actives largely listed as inhibitors; purified 12hLO, xylenol orange hydroperoxide absorbance; 580,000 tested, 1.1% active; further: potency means the concentration at half of the fitted maximal effect; on the % scale 0 is the no-effect control and ±100 the full control effect
#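 Purified human 12hLO at 150 nM in 25 mM Hepes, 0.01% Triton X-100, pH 7.0, preincubated 15 min at room temperature with compound. Reaction started with 40 uM arachidonic acid, 30 min at room temperature. Hydroperoxide measured by Fe-xylenol orange, 573/405 nm absorbance ratio.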
# Nrf2 inh = Nrf2 pathway inhibition; Potency, µM (titrated, usually from 46 µM), for the others: at the top dose activity change, negative = inhibition, most hits filed as inhibitors; AID 504444; 360,000 tested, 2.1% active; A549 ARE-Fluc reporter, luciferase luminescence, 18-24 h; further: potency means the concentration at half of the fitted maximal effect; on the % scale 0 is the no-effect control and ±100 the full control effect; nearly all actives have a fitted effect of over 60% in size
#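 A549 ARE_Fluc cells, 5000/well, 5% FBS OPTI-MEM; compounds in dose-response, 18-24 h at 37 °C/5% CO2; CellTiter-Fluor viability read (Ex 405/Em 525), then BugLite luciferase luminescence = Nrf2 activity.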
# ERG Ets-DNA blk = blocks human ERG Ets domain binding to DNA. P11308. Potency, µM (series often up to 76.9 µM), for the others: at the highest dose FP activity, negative = inhibition, most hits filed as inhibitors. AID 624246. fluorescence polarization, His-ERG Ets domain / labelled DNA. 370,000 tested, 0.028% active; active means well fitted inhibition curve with a large enough effect in the polarisation, with a control signal flat; inconclusive means small, poorly fitted or top-dose-only effect, or effect the other way, or a change in a side signal; inactive means no such curve, though single readings can be large or run the other way; the % refers to the polarisation;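 further: polarization taken with two DNA probes labelled with fluorescein and Texas red; potency means the concentration at half of the fitted maximal effect; % of control where 0% means no effect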
# Target sequence (P11308 whole entry, looked up, the tested form may be a part): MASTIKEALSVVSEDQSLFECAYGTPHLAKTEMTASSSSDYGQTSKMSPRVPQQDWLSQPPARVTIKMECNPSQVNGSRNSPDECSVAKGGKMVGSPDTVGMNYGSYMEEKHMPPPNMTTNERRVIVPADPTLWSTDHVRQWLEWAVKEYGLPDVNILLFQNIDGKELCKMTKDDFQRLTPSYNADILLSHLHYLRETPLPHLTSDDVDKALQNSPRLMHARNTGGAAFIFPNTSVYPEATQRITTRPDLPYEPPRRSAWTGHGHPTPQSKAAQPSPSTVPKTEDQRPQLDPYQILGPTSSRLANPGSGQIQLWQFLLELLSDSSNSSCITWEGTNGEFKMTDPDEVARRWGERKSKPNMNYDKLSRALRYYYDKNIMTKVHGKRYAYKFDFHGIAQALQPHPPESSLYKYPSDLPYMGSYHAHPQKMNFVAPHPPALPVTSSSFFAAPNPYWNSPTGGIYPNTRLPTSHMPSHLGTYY
#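 His-tagged ERG Ets domain (1 uM in the protein solution; 300mM KCl, 50mM Tris-HCl, 1mM EDTA, 1mM DTT, pH 7.5) received compound, then a probe mix of 5 nM fluorescein-DNA and 100nM Texas-615-DNA. Fluorescence polarization was read for both dyes.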
# A549 tox = kills or reduces viability of A549 cells in Nrf2 counter-screen; 390,000 tested, 0.16% active; A549 ARE-Fluc cells, CellTiter-Fluor viability, 18-24 h; Potency, µM (doses to about 46 µM), for inactives: top-dose activity change, negative = cytotoxicity, most hits filed as inhibitors; further: potency means the concentration at half of the fitted maximal effect; on the % scale 0 is the no-effect control and ±100 the full control effect
#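 A549 ARE_Fluc cells in 5% FBS OPTI-MEM were exposed to compounds in concentration-response for 18-24 h at 37 deg C. Viability was read by CellTiter-Fluor fluorescence (Ex 405/Em 525) after 30 min, before the luciferase read.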
# * hit, by the source's call; ? = inconclusive; / = not tested or not shown; [ ] = remark or other dose. This is a sample that favours compounds with a hit; in the whole collection about 2.7% have one here. Unless noted, the call rests on the fitted dose curve; in most records, active means well fitted curve in the direction sought with a large enough effect; inconclusive means small, poorly fitted or top-dose-only effect, or another doubt; inactive means no such curve, though single readings can be large; an effect the other way counts as inactive or inconclusive.
SMILES,LDHA block,Nrf2 activator,ALOX12 inh,Nrf2 inh,ERG Ets-DNA blk,A549 tox
COc1ccccc1Nc1ccc2c(O)cc(S(=O)(=O)O)cc2c1,29,1%,10µM*,-18%,6%,-3%
OC(Cc1ccnc2ccccc12)C(Cl)(Cl)Cl (stereo not given),4,-1%,-12%,18µM*,-1%,-15%
O=C1CC(c2ccccc2O)Cc2nc(N3CCN(c4cccc(C(F)(F)F)c4)CC3)ncc21 (stereo not given),4,/,-6%,/,/,/
O=C(NCCCCc1ccccc1)c1cccc(NC(=O)C2CCC2)c1,-1,1%,-12%,16µM*,-3%,0%
CN(C)c1cccc(C(=O)OCC(=O)N2c3ccccc3Sc3ccccc32)c1,7,/,?,/,/,/
CCOc1ccc(S(=O)(=O)n2ccc(C)n2)c2ccccc12,-4,0%,0%,23µM*,-19%,?
Cc1ccc2nc(-c3ccc(C#N)cc3)c(Cc3cccc(Cl)c3)n2c1,-4,5%,-11%,/,/,/
O=S(=O)(c1ccccc1)N1CCN(Cc2c(O)ccc3ccccc23)CC1,5,12%,7.1µM*,-21%,4%,0%
O=C(c1ccn[nH]1)N1CCC(c2nc(CCOc3ccc(F)cc3)no2)C1 (stereo not given),/,/,32%,/,/,/
COc1cccc(C2CC3(CC(C)(C)NC(=S)N3)Oc3cc(O)ccc32)c1 (stereo not given),1,0%,?,9%,/,1%
Cc1ccc(-c2cc(C(=O)Nc3nccs3)c3ccccc3n2)c(C)c1,-5,4%,-4%,?,-6%,0%
COc1ccccc1Oc1ccc2c(c1)C(=O)N(c1cccc3ncccc13)C2=O,-5,2%,-14%,16µM*,7%,-8%
O=C(CSC1CCCCC1)c1ccccc1Br,12,/,35µM*,/,/,/
COCCN(CCOC)Cc1cccc2ccccc12,-6,/,3%,/,/,/
CCOc1cccc(NCc2cc3c(C(C)(C)C)nn(-c4ccccc4)c3[nH]c2=O)c1,4,23%,7%[57.4 µM],21µM*,/,?
NNc1ccncc1,2,/,?,/,/,/
O=[N+]([O-])c1cccc(-c2ccc(CN3CCN(c4ccccc4)CC3)o2)c1,-2,3%,7.1µM*,-4%,-6%,0%
COc1ccc(Nc2cnc3ccc(-c4ccccc4)nn23)cc1OC,/,/,-21%[176 µM],/,/,/
CCOc1ccc(-c2cc(C(=O)NCCCN(C)C)c3ccccc3n2)cc1,8,/,-30%,/,/,/
COc1ccc(-c2noc(CCC(=O)NC3CCCCC3)n2)cc1,-3,0%,-1%,16µM*,2%,-11%
CCc1ccc(C(=O)c2cnc3ccc(OC)cc3c2N2CCOCC2)cc1,4,/,28µM*,/,/,/
COCCCN1C(=O)C(=O)/C(=C(/O)c2ccc(S(=O)(=O)N3CCCCC3)cc2)C1c1ccc(O)c(OC)c1 (stereo not given),0,-1%,?,-1%,0%,-6%
N#CC1(NC(=O)COc2cccc(C(F)(F)F)c2)CCCC1,11,/,?,/,/,/
COc1ccc(CN2C(=O)C(n3cccc3)c3ccccc32)cc1 (stereo not given),/,/,-23%,/,/,/
Cc1nc(NC(=O)c2cccs2)ccc1Br,-3,16µM*,?,?,4%,3%
CC(=O)c1c(C(C)=O)c(C)n(-c2nc(-c3ccc(C)c(C)c3)c(C)s2)c1C,1,0%,-12%,13µM*,5%,-3%
CSC1=NSC2=NC(=O)/C(=C/c3coc4ccccc4c3=O)C(=N)N12,-8,26%,?,-2%,15%,2%
